According to PubChem BioAssay (NCI):
Several values for one entry are separate records, joined by “and”; a condition that tells them apart may be missing. Identical values can stand only once. Compounds without any hit were thinned out: in the full panel of roughly 79,000, 15% have a hit. Some compounds were tested as several samples or in several runs, with calls that do not always agree. Activity calls are given as the source filed them. Rule as the data show it: active = growth inhibition above about 70%; inactive = the rest.

What was measured:
[1] = NCI Yeast Anticancer Drug Screen. Data for the rad50 strain (AID 155);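 also: 0% = growth of vehicle-only cultures of the same strain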; conditions: S. cerevisiae rad50 strain growth inhibition, stronger effect = higher value
Method in brief: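 DNA repair mutant yeast, compound exposure, growth read-out; inhibition is taken relative to vehicle.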

[2] = NCI Yeast Anticancer Drug Screen. Data for the mec2-1 strain (AID 157); conditions: S. cerevisiae mec2-1 strain, stronger effect = higher value
Method in brief: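 Each compound was tested on mec2-1 yeast, a strain altered in DNA damage repair or cell cycle control. Growth inhibition is reported relative to vehicle.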

[3] = NCI Yeast Anticancer Drug Screen. Data for the sgs1 mgt1 strain (AID 161);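 also: 0% = growth of cultures given vehicle only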; conditions: S. cerevisiae sgs1 mgt1 strain, stronger effect = higher value
Method in brief: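 Genetically altered yeast, compound exposure, growth inhibition relative to vehicle.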

[4] = NCI Yeast Anticancer Drug Screen. Data for the cln2 rad14 strain (AID 165);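 also: 0% = growth equal to vehicle treated cultures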; conditions: S. cerevisiae cln2 rad14 strain, stronger effect = higher value
Method in brief: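 Test compounds were added to cln2 rad14 yeast cultures; inhibition of growth was then determined by comparison with vehicle treatment.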

[5] = NCI Yeast Anticancer Drug Screen. Data for the bub3 strain (AID 167); conditions: S. cerevisiae bub3 mutant strain, stronger effect = higher value
Method in brief: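 In this screen, a yeast mutant lacking normal mitotic checkpoint function is challenged with compound. Relative growth versus vehicle gives the inhibition value.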

[6] = NCI Yeast Anticancer Drug Screen. Data for the mlh1 rad18 strain (AID 175); conditions: S. cerevisiae mlh1 rad18 strain growth inhibition, stronger effect = higher value
Method in brief: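 Inhibition values reflect reduced growth of mutant yeast versus vehicle-treated controls following compound exposure; the mutations affect DNA damage repair.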

[7] = at 5.0 µM (retest, dose inferred, filed as 0.5)
[8] = at 50.0 µM (retest, dose inferred, filed as 5.0)

Measured: growth inhibition

ClCCN(CCCl)c1ccc(CN2CCCN(Cc3ccc(N(CCCl)CCCl)cc3Cl)C2c2ccncc2)c(Cl)c1
inactive: [1]; [7] 2% | [2]; [7] 4% | [3]; [7] -4% | [4]; [7] -5% | [4]; at 50.0 µM 43.9% | [5]; [7] 0% | [5]; at 50.0 µM 1.9% | [6]; [7] 9%
active: [1]; [8] 91% | [1]; at 50.0 µM 93.5% | [2]; [8] 96% | [2]; at 50.0 µM 96.8% | [3]; [8] 96% | [3]; at 50.0 µM 93.9% | [4]; [8] 94% | [5]; [8] 93% | [6]; [8] 95% | [6]; at 50.0 µM 97.1%

O=[N+]([O-])c1cc(C(F)(F)F)cc2n[se]nc12
inactive: [3]; [7] 47% | [4]; [7] 49%
active: [1]; [7] 82% | [1]; [8] 98% | [1]; at 50.0 µM 87.2% | [2]; [7] 81% | [2]; [8] 99% | [2]; at 50.0 µM 93.3% | [3]; [8] 100% | [3]; at 50.0 µM 90.8% | [4]; [8] 99% | [4]; at 50.0 µM 90.8% | [5]; [7] 94% | [5]; [8] 97% | [5]; at 50.0 µM 90.6% | [6]; [7] 75% | [6]; [8] 97% | [6]; at 50.0 µM 90.5%

Nc1nc(N)c(-c2ccc(Cl)c(Cl)c2)c(CCc2ccc(CNC(=O)c3cc(S(=O)(=O)F)ccc3Cl)cc2)n1
active: [2]; at 50.0 µM 96% | [5]; at 50.0 µM 74.7% | [6]; at 50.0 µM 94.5%
inactive: [1]; [7] -4% | [1]; [8] 49% | [1]; at 50.0 µM 50.5% | [2]; [7] -4% | [2]; [8] 54% | [3]; [7] -3% | [3]; [8] 50% | [3]; at 50.0 µM 66.8% | [4]; [7] -7% | [4]; [8] 47% | [4]; at 50.0 µM 12.5% | [5]; [7] -2% | [5]; [8] 45% | [6]; [7] -3% | [6]; [8] 53%

COC1/C=C\C=C(/C)C(=O)NC2=CC(=O)C(NCCCl)=C(CC(C)CC(OC)C(O)C(C)/C=C(/C)C1OC(N)=O)C2=O (stereo not drawn)
active: [1]; [8] 97% | [1]; at 50.0 µM 91% | [2]; [8] 98% | [2]; at 50.0 µM 92.3% | [3]; [7] 89% | [3]; [8] 99% | [3]; at 50.0 µM 92.6% | [4]; [7] 88% | [4]; [8] 94% | [4]; at 50.0 µM 90.4% | [5]; [7] 87% | [5]; [8] 98% | [5]; at 50.0 µM 90.5% | [6]; [8] 98% | [6]; at 50.0 µM 89%
inactive: [1]; [7] 24% | [2]; [7] 49% | [6]; [7] 53%

O=C(CBr)Nc1ccccc1Cl
inactive: [1]; [7] 19% | [2]; [7] -3% | [3]; [7] 40% | [4]; [7] 20% | [5]; [7] 23% | [6]; [7] 18%
active: [1]; [8] 99% | [1]; at 50.0 µM 99.3% | [2]; [8] 99% | [2]; at 50.0 µM 99.5% | [3]; [8] 98% | [3]; at 50.0 µM 99.1% | [4]; [8] 99% | [4]; at 50.0 µM 98.5% | [5]; [8] 99% | [5]; at 50.0 µM 99.5% | [6]; [8] 99% | [6]; at 50.0 µM 99.2%

[N-]=[N+]=NS(=O)(=O)c1cccc([N+](=O)[O-])c1
inactive: [1]; [7] 8% | [2]; [7] -17% | [3]; [7] -34% | [4]; [7] 8% | [5]; [7] -24% | [6]; [7] -5%
active: [1]; [8] 100% | [1]; at 50.0 µM 80.2% | [2]; [8] 100% | [2]; at 50.0 µM 87.1% | [3]; [8] 99% | [3]; at 50.0 µM 89.1% | [4]; [8] 99% | [4]; at 50.0 µM 90.8% | [5]; [8] 100% | [5]; at 50.0 µM 90.8% | [6]; [8] 100% | [6]; at 50.0 µM 92.7%

CCCCCCCCCCCC[As](=O)(O)O
inactive: [1]; [7] 0% | [1]; [8] 31% | [2]; [7] -1% | [2]; [8] 26% | [3]; [7] 7% | [3]; [8] 48% | [4]; [7] -3% | [4]; [8] 46% | [5]; [7] 3% | [5]; [8] 53% | [6]; [7] 6% | [6]; [8] 51%
active: [1]; at 50.0 µM 99.4% | [2]; at 50.0 µM 99.3% | [3]; at 50.0 µM 98.2% | [4]; at 50.0 µM 98.5% | [5]; at 50.0 µM 99.2% | [6]; at 50.0 µM 98.9%

CCC[CH2][Sn]1([CH2]CCC)[O]CC(c2ccccn2)C[O]1
active: [1]; [8] 98% | [1]; at 50.0 µM 87.2% | [2]; [8] 98% | [2]; at 50.0 µM 90.7% | [3]; [8] 98% | [3]; at 50.0 µM 88.2% | [4]; [8] 97% | [4]; at 50.0 µM 89.5% | [5]; [8] 99% | [5]; at 50.0 µM 89% | [6]; [8] 98% | [6]; at 50.0 µM 87.4%
inactive: [1]; [7] 36% | [2]; [7] 28% | [3]; [7] 34% | [4]; [7] 21% | [5]; [7] 37% | [6]; [7] 44%

C=C(C)C(=O)OC1CCC2(C)C(CCC3C2CCC2(C)C(c4ccc(=O)oc4)CC4OC432)C1 (stereo not drawn)
inactive: [1]; [7] 7% | [1]; [8] 67% | [2]; [7] 7% | [2]; [8] 48% | [2]; at 50.0 µM 66.7% | [3]; [7] -10% | [3]; [8] 57% | [3]; at 50.0 µM 63.8% | [4]; [7] 26% | [4]; [8] 64% | [4]; at 50.0 µM 60.2% | [5]; [7] 16% | [6]; [7] 21% | [6]; at 50.0 µM 63.9%
active: [1]; at 50.0 µM 71.9% | [5]; [8] 80% | [5]; at 50.0 µM 71.3% | [6]; [8] 73%

Cc1cc(N(CCCl)CCCl)ccc1CN1CCCN(Cc2ccc(N(CCCl)CCCl)cc2C)C1c1ccc(N(CCCl)CCCl)cc1C
inactive: [1]; [7] 4% | [2]; [7] -2% | [3]; [7] 2% | [4]; [7] 1% | [5]; [7] 7% | [6]; [7] 21%
active: [1]; [8] 98% | [1]; at 50.0 µM 98% | [2]; [8] 99% | [2]; at 50.0 µM 98% | [3]; [8] 99% | [3]; at 50.0 µM 98.8% | [4]; [8] 98% | [4]; at 50.0 µM 87% | [5]; [8] 99% | [5]; at 50.0 µM 97.7% | [6]; [8] 98% | [6]; at 50.0 µM 98.6%

[Br][Hg][CH2]COC[CH2][Hg][Br]
inactive: [3]; [8] 51%
active: [1]; [7] 95% | [1]; [8] 99% | [1]; at 50.0 µM 99.4% | [2]; [7] 98% | [2]; [8] 100% | [2]; at 50.0 µM 99.6% | [3]; [7] 98% | [3]; at 50.0 µM 99.5% | [4]; [7] 83% | [4]; [8] 99% | [4]; at 50.0 µM 98.8% | [5]; [7] 96% | [5]; [8] 99% | [5]; at 50.0 µM 99% | [6]; [7] 95% | [6]; [8] 99% | [6]; at 50.0 µM 99.1%

S=c1[nH]c2ccccc2s1
inactive: [1]; [7] -8% | [1]; [8] 45% | [1]; at 50.0 µM 3.25% and 53.4% | [2]; [7] -7% | [2]; [8] 52% | [2]; at 50.0 µM -22.3% and 30.1% | [3]; [7] -3% | [3]; [8] 51% | [3]; at 50.0 µM 15.8% and 62% | [4]; [7] -12% | [4]; [8] 1% | [4]; at 50.0 µM -11.1% and 11.7% | [5]; [7] -4% | [5]; [8] 29% | [5]; at 50.0 µM 8.85% and 55.8% | [6]; [7] -7% | [6]; [8] 38%
4.95% (inactive) and 71.9% (active): [6]; at 50.0 µM

O=C(O)c1ccccc1[Se][Se]c1ccccc1C(=O)O
active: [1]; [8] 73% | [5]; [8] 70% | [6]; [8] 74% | [6]; at 50.0 µM 74.5%
inactive: [1]; [7] 50% | [1]; at 50.0 µM 21.1% | [2]; [7] 26% | [2]; [8] 56% | [2]; at 50.0 µM 10.8% | [3]; [7] 53% | [3]; [8] 67% | [3]; at 50.0 µM 15.9% | [4]; [7] 31% | [4]; [8] 46% | [4]; at 50.0 µM 8.05% | [5]; [7] 49% | [5]; at 50.0 µM 34.1% | [6]; [7] 56%

COc1cc(CC(=O)N2CC2)cc(OC)c1OC
inactive: [1]; [7] -6% | [1]; [8] -1% | [1]; at 50.0 µM 7.85% | [2]; [7] 0% | [2]; [8] 8% | [2]; at 50.0 µM -3.1% | [3]; [7] -6% | [3]; [8] 2% | [3]; at 50.0 µM -13.6% | [4]; [7] -7% | [4]; [8] -3% | [4]; at 50.0 µM 39.4% | [5]; [7] -5% | [5]; [8] -1% | [5]; at 50.0 µM 13.9% | [6]; [7] -2% | [6]; [8] -8% | [6]; at 50.0 µM -13.8%

COc1ccc(-c2c(C)c(C(=O)O)nc(-c3ccc4c(O)c(OC)c5c(c4n3)=NC(C)(C)N=5)c2N)c(O)c1OC
inactive: [2]; [7] 20% | [2]; [8] 68% | [2]; at 50.0 µM 33% | [3]; [7] 39% | [3]; [8] 60% | [3]; at 50.0 µM 41.4% | [4]; [7] 16% | [4]; at 50.0 µM 47% | [5]; [7] -1% | [5]; [8] 7% | [5]; at 50.0 µM 19.9% | [6]; [7] 59% | [6]; at 50.0 µM 61.5%
active: [1]; [7] 76% | [1]; [8] 92% | [1]; at 50.0 µM 75.1% | [4]; [8] 76% | [6]; [8] 87%

CC(=O)[O-].CC(=O)[O-].O=C(N/N=C/c1cc(Cl)cc(Cl)c1[OH2+])c1ccncc1.[Mn+2]
active: [1]; [8] 96% | [1]; at 50.0 µM 97.8% | [2]; [8] 98% | [2]; at 50.0 µM 97.2% | [3]; [8] 92% | [3]; at 50.0 µM 98% | [4]; [8] 95% | [4]; at 50.0 µM 97% | [5]; [8] 96% | [5]; at 50.0 µM 97.5% | [6]; [8] 95% | [6]; at 50.0 µM 98.2%
inactive: [1]; [7] 24% | [2]; [7] 40% | [3]; [7] 40% | [4]; [7] 1% | [5]; [7] 11% | [6]; [7] 3%
